CD11b adhes enh – enhancers of CD11b/CD18 adhesion to fibrinogen, primary screen, K562 cells, luminescence | ATPlite luminescence | Integrin beta-2 (Homo sapiens) + Integrin alpha-M (Homo sapiens), P05107+P11215 | activation, % at 10 µM | AID 1499, 2009 | actives 0.07% (n = 93,000);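 active means 10 µM primary screen giving 50% or more activity, confirmed by 40% or more on retest at that dose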
Target sequence (P05107 whole entry, looked up, other chains not shown): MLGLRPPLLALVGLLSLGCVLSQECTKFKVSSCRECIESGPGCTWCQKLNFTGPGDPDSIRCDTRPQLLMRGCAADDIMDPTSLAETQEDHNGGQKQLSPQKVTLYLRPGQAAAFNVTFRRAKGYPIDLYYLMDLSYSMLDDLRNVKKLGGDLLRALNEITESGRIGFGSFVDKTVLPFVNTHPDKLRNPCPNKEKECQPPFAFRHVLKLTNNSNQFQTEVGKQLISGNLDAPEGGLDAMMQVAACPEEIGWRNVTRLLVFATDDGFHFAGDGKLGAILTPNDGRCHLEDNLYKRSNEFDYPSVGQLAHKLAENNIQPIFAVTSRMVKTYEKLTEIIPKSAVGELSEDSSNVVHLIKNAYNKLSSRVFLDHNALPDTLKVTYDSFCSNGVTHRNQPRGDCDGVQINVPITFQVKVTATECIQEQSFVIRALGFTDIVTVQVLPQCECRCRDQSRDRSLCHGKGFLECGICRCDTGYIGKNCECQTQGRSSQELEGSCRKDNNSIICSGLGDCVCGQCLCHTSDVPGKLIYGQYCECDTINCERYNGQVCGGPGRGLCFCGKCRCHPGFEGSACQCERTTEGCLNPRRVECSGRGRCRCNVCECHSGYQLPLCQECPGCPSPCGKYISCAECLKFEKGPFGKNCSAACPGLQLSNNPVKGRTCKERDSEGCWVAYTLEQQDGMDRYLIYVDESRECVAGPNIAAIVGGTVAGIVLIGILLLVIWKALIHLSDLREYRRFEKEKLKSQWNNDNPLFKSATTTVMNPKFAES
CYP2C19 inh – blockers of cytochrome P450 2C19 activity – biochemical, luminescence, ADME assay, primary screen; CYP2C19 Supersomes, luciferin-H EGE luminescence, 30 min; inhibition, % at 5 µM; actives 21% (n = 96,000); AID 778, 2007;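 active means CYP2C19 inhibition above a set limit at 5 µM in the primary screen, cut at about 50% in these data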
CYP2C19 act – human CYP2C19 activators, primary screen, biochemical, luminescence. Cytochrome P450 2C19 (Homo sapiens), P33261. recombinant CYP2C19, luciferin-H EGE luminescence; active compounds read high; 0 = fully inhibited enzyme, 1 = untreated enzyme. activation factor at 5 µM. 96,000 tested, under 10 active. AID 1025, 2008;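 active means activation factor of at least 2 at 5 µM in the primary screen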
CYP2C9 inhib – blockers of cytochrome P450 2C9 activity – biochemical, luminescence, ADME assay, primary screen; P11712; CYP2C9 Supersomes, luciferin-H conversion; inhibition, % at 5 µM; actives 20% (n = 96,000); AID 777, 2007;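 active means blocking of liver enzyme CYP2C9 beyond about 50% at 5 µM, limit read from the data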
Mac1 fbg inh – inhibitors of CD11b/CD18 adhesion to fibrinogen, primary screen, K562 cells, luminescence | Integrin beta-2 (Homo sapiens) + Integrin alpha-M (Homo sapiens), P05107+P11215 | ATPlite luminescence; Mn2+ added to activate the integrin | inhibition, % at 10 µM | actives 0.54% (n = 93,000) | AID 1497, 2009;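 active means primary inhibition of 50% or more at 10 µM, then 40% or more on retest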
CYP2C9 activ – human CYP2C9 activators, primary screen, biochemical, luminescence; AID 1024, 2008; Cytochrome P450 2C9 (Homo sapiens), P11712; activation factor at 5 µM; actives 1.4% (n = 96,000); recombinant CYP2C9, luciferin-H conversion; active compounds read high; factor 1 = untreated enzyme, 0 = blocked;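 active means activation factor of 2 or more for CYP2C9 at a 5 µM dose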
Numbers stand for hits; 0 = inactive; - = no result given. A selection: hits, their analogues and other compounds. The true share with any hit is near 28%.

SMILES | CD11b adhes enh | CYP2C19 inh | CYP2C19 act | CYP2C9 inhib | Mac1 fbg inh | CYP2C9 activ
COc1ccc(NC(=O)CN2CCC(C)CC2)cc1 | 0 | 89.3 | 0 | 0 | 0 | 0
CCOC(=O)CSC(CC)C(=O)Nc1nnc(CC)s1 (stereo not drawn) | 0 | 0 | 0 | 0 | 0 | 0
Cn1c(=O)c2c(nc(NC3CCCCC3)n2CC(O)COc2ccccc2)n(C)c1=O (stereo not drawn) | 0 | 0 | 0 | 52.2 | 0 | 0
CCc1nnc(NC(=O)C(NS(=O)(=O)c2ccc3c(c2)OCCO3)C(C)C)s1 (stereo not drawn) | 0 | 94.6 | 0 | 89.6 | 0 | 0
CCc1ccc(OCC(=O)NC(=S)Nc2ccc(F)cc2)c(Br)c1 | - | 0 | 0 | 0 | - | 0
CC1CCN(C(=S)c2cn(Cc3ccccc3F)c3ccccc23)CC1 | 0 | 0 | 0 | 0 | 0 | 0
O=C(Nc1cccc(NC(=O)c2nccc3ccccc23)c1)c1ccco1 | 0 | 0 | 0 | 0 | 0 | 2
COc1ccccc1CNC(=O)Nc1cccs1 | 0 | 88 | 0 | 0 | 0 | 0
CCN(CC)S(=O)(=O)c1ccc(Oc2ccccc2)cc1 | 0 | 0 | 0 | 65.6 | 0 | 0
COc1ccccc1NC(=O)C(Sc1ccccc1)c1ccccc1 (stereo not drawn) | 0 | - | - | - | 0 | -
O=C(CSc1nc2cc(Cl)ccc2s1)N1CCN(C(=O)c2ccco2)CC1 | 0 | 85.6 | 0 | 86.0 | 0 | 0
Cc1ccc(C(C)C)c(OCCn2c(=O)oc3ccccc32)c1 | 0 | 92.1 | 0 | 82.5 | 0 | 0
O=C(CC1CCCC1)Nc1ccc2c(c1)CCC2 | - | 66 | 0 | 0 | - | 0
CN1CCN(C(=O)c2ccccc2-c2nc(-c3ccc(Cl)cc3)no2)CC1 | 0 | 0 | 0 | 56 | 0 | 0
c1cc2c(cc1Nc1nc(-c3ccc4c(c3)OCO4)cs1)OCCO2 | 0 | 73.1 | 0 | 87.2 | 0 | 0
N#CC(c1ccccc1F)(c1ncc(C(F)(F)F)cc1Cl)N1CCOCC1 (stereo not drawn) | - | 0 | 0 | 0 | - | 0
CC(C)(C)c1ccc(C(=O)CSc2n[nH]c(=O)[nH]c2=O)cc1 | 0 | 0 | 0 | 52.7 | 0 | 0
C=CCN1C(=O)CSC1=Nc1cccc(O)c1 | 0 | 0 | 0 | 0 | 0 | 0
COCCN(CC(=O)NC1CCCCC1)C(=O)CSc1nc2ccccc2o1 | 0 | 92 | 0 | 0 | 0 | 0
Cc1cc(NC(=O)C2CCCCC2)n(-c2nc3ccccc3[nH]2)n1 | 0 | 0 | 0 | 70.6 | 0 | 0
O=C(OCC(=O)N1CCc2ccccc21)c1cccnc1Cl | 0 | 0 | 0 | 0 | 0 | 0
COC(=O)c1[nH]c2ccccc2c1NC(=O)/C=C/c1ccc2c(c1)OCO2 | 0 | - | - | - | 0 | -
O=C1N2CN(C(c3ccccc3)c3ccccc3)CN=C2SC1(CO)CO | 0 | 0 | 0 | 0 | 0 | 0
CC(=O)Oc1ccccc1C(=O)Oc1ccc(/C=N/n2cnnc2)cc1 | 0 | 0 | 0 | 95 | 0 | 0
Cc1cccc(C)c1NC(=O)N1CCC(N2CCCCC2)CC1 | - | 0 | 0 | 0 | - | 0
SMILES | CD11b adhes enh | CYP2C19 inh | CYP2C19 act | CYP2C9 inhib | Mac1 fbg inh | CYP2C9 activ
N#Cc1ccc(CSc2nnc(-c3cccs3)n2-c2ccccc2)cc1 | 0 | 93 | 0 | 92 | 0 | 0
Cc1ccc(S(=O)(=O)N/N=C/c2c(C)nn(-c3ccccc3)c2C)cc1 | 0 | 56.3 | 0 | 75.4 | 0 | 0
CCOC(=O)c1[nH]c(C)c(C(=O)N2CCN(c3ccc(F)cc3)CC2)c1C | 0 | 79 | 0 | 77 | 0 | 0
Cc1nc(CCNC(=O)Cc2ccccc2)cs1 | 0 | 0 | 0 | 0 | 0 | 0
O=S(=O)(NC1CCCCCC1)c1cccc2cccnc12 | 0 | 0 | 0 | 0 | 0 | 0
CCc1noc(C)c1C(=O)Nc1nc(-c2ccc(Cl)cc2Cl)c(C)s1 | 0 | 0 | 0 | 0 | 0 | 0
COc1cc(NC(=O)c2nnn(Cc3ccc(SC)cc3)c2N)cc(OC)c1 | 0 | 0 | 0 | 0 | 0 | 0
Nc1nnc(CC(=O)N/N=C/c2cccc(OCCOc3ccccc3)c2)s1 | 0 | 0 | 0 | 0 | 0 | 0
Cc1nn(-c2ccccc2)c(C)c1/C=N/NC(=O)c1cc(-c2ccccc2)n[nH]1 | 0 | 69.8 | 0 | 86.1 | 0 | 0
COC(=O)Nc1ccc(C)cc1NC(=O)OC | 0 | 0 | 0 | 0 | 0 | 0
O=C(O)CCn1cnc2ccccc2c1=O | 0 | 0 | 0 | 0 | 0 | 0
O=[N+]([O-])c1ccccc1S(=O)(=O)n1nnc2ccccc21 | 0 | - | - | - | 0 | -
COCCCNC(=S)NNC(=O)c1cccnc1 | 0 | 0 | 0 | 0 | 0 | 0
Cc1c(C(=O)NN)nc2ccccn12 | 0 | - | - | - | 0 | -
CC(=O)NC1C(=O)N(CCc2ccccc2)c2ccc(Br)cc21 (stereo not drawn) | 0 | 80 | 0 | 0 | 0 | 0
CC(=O)N1N=C(c2cccc([N+](=O)[O-])c2)OC1c1ccccc1Cl (stereo not drawn) | 0 | 62 | 0 | 86 | 0 | 0
CCN(CC)c1ccc(/C=C(\C#N)c2nc(-c3cccs3)c(NC(C)=O)s2)cc1 | 0 | - | - | - | 0 | -
CCc1c(C(=O)Nc2ccc(S(=O)(=O)N3CCOCC3)cc2)csc1C | 0 | 0 | 0 | 0 | 0 | 0
O=C(Cn1c(=O)oc2cc(S(=O)(=O)N3CCc4ccccc43)ccc21)NC1CCCC1 | 0 | 0 | 0 | 64 | 0 | 0
C1=C(c2ccccc2)CCN(c2ncnc3nc[nH]c23)C1 | 0 | 54 | 0 | 0 | 0 | 0
C#CCSc1nnc(-c2ccc(OC)cc2)o1 | 0 | 0 | 0 | 0 | 0 | 0
CCCCCCC1NC(C(=O)O)CS1 (stereo not drawn) | 0 | 0 | 0 | 0 | 0 | 0
Cc1ccc(C)c(OCCOCCN2CC(C)OC(C)C2)c1C (stereo not drawn) | 0 | 0 | 0 | 0 | 0 | 0
CC(C)=CCC/C(C)=C/C=N/NC(=O)c1ccc([N+](=O)[O-])cc1 | 0 | - | - | - | 0 | -
Cn1nnc2cc(C(=O)NCc3ccc4c(c3)OCO4)ccc21 | 0 | 52 | 0 | 0 | 0 | 0
CCOC(=O)COc1ccc(S(=O)(=O)N2CCN(c3ccccc3F)CC2)cc1 | 0 | 68 | 0 | 81 | 0 | 0
N#Cc1ccsc1NC(=O)CSc1ncnc2ccccc12 | 0 | 0 | 0 | 64 | 0 | 0
Cc1cccc2cc(C(c3nnnn3CC3CCCO3)N3CCCC4(CCCCC4)C3)c(=O)[nH]c12 (stereo not drawn) | 0 | 0 | 0 | 0 | 0 | 0
O=C1CCc2cc(S(=O)(=O)N3CCC(C(=O)NC4CCCC4)CC3)ccc2N1 | 0 | 0 | 0 | 52 | 0 | 0
